About 14,000 (4.5%) of roughly 310,000 compounds showed an effect of 50% or more. Effects have a minus sign here. Shown is part of a subset that was picked to be rich in strong results.
target: human ether-à-go-go-related gene (hERG) potassium channel (human, UniProt Q12809); assay: primary screen, population patch clamp on CHO cells stably expressing hERG; higher = less effect of the substance
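Further: peak tail current of the secondary pulse compared with the same well before compound.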

human ether-à-go-go-related gene (hERG) potassium channel, sequence (Q12809 whole entry, looked up): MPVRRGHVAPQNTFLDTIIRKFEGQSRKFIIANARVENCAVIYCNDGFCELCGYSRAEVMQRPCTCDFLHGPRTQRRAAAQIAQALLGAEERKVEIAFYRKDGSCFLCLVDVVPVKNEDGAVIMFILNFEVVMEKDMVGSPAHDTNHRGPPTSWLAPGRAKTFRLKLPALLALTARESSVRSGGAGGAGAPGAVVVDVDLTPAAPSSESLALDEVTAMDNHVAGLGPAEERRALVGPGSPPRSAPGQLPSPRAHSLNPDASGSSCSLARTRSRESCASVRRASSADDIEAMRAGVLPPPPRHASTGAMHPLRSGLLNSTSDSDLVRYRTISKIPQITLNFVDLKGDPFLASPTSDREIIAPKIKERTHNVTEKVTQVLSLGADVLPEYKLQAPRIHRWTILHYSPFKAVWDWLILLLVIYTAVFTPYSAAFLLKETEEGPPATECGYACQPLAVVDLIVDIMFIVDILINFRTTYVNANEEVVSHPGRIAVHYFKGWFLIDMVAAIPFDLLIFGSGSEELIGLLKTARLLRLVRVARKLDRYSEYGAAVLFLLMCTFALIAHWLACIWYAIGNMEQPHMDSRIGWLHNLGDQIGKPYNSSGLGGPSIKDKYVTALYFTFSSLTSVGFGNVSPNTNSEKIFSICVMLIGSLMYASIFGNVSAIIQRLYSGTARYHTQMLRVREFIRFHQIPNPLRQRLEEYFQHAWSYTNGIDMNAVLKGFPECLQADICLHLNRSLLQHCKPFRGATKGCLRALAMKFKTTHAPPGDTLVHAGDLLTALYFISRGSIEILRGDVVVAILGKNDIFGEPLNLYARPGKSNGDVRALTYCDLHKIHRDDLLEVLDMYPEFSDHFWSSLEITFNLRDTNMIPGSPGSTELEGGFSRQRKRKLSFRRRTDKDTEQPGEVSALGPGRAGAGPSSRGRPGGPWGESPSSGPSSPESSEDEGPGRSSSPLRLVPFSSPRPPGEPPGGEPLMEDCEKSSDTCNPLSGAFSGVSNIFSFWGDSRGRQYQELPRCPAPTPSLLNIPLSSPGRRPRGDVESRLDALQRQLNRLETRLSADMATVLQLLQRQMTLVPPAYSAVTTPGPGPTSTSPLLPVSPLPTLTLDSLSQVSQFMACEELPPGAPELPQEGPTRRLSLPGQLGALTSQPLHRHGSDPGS

First: O=C(NN1C(=O)CSC1=S)C(=O)NN1C(=O)CSC1=S
Second: Cc1cc(C)cc(-n2ncc3c2CCCC3NC(=O)C2(C(N)=O)CC2)c1 (stereo not drawn)
The “hERG current change (%, negative = inhibition) at 10uM” value of the first is higher: 25.3% for the first, 13.7% for the second.

Going from `O=C(Nc1ccccc1C(=O)Nc1ccccc1C(=O)O)c1ccccc1` to `COc1ccc(NC(=O)C2(c3ccc(NC(=O)c4ccc(OC)cc4)cc3)CCCC2)cc1`, the “hERG current change (%, negative = inhibition) at 10uM” value falls from 20.5% to -9.88%.

First: CN1CCN(Cc2nnc(-c3ccccc3)o2)CC1
Second: CCN1CCN(C(c2ccccc2)c2sc3nc(C)nn3c2O)CC1 (stereo not drawn)
The “hERG current change (%, negative = inhibition) at 10uM” value of the first is higher: 22.7% for the first, -9.32% for the second.

Going from `C/C(=C\C(=O)c1cccnc1)Nc1ccc(C)c(C)c1` to `Cc1ccc(-n2ncc3c2CCCC3NC(=O)c2csnn2)cc1C` (stereo not drawn), the “hERG current change (%, negative = inhibition) at 10uM” value falls from -20% to -33.2%.

First: CCc1ccc(OCC2NCCc3cc(OC)c(OC)cc32)cc1 (stereo not drawn)
Second: COc1cc(C2CC(=O)Oc3c2c(=O)n(C)c2ccccc32)ccc1O (stereo not drawn)
The “hERG current change (%, negative = inhibition) at 10uM” value of the first is lower: -45.2% for the first, 14.7% for the second.

Compared with `CC(=O)Nc1ccc(N2CCCC2)cc1`, `Cc1cc2nc(-c3ccc(SCC(=O)Nc4ccc(S(=O)(=O)N5CCCC5)cc4)nc3)[nH]c2cc1C` is higher in “hERG current change (%, negative = inhibition) at 10uM” value: 6.33% for the first, 8.52% for the second.

Compared with `C/C(CC(=O)Nc1ccccc1)=N\NC(=O)COc1ccc(C)cc1Br`, `C/C(CC(=O)N(C(C)C)C(C)C)=N\NC(=O)COc1ccc(Br)cc1Br` is lower in “hERG current change (%, negative = inhibition) at 10uM” value: 2.14% for the first, -51.3% for the second.

Compared with `C/C(CC(=O)N(C(C)C)C(C)C)=N\NC(=O)COc1ccc(Cl)cc1Cl`, `CCn1c(SCC(=O)N/N=C/c2ccccc2OCC(=O)O)nnc1-c1ccc(C)cc1` is higher in “hERG current change (%, negative = inhibition) at 10uM” value: -22.6% for the first, 3.57% for the second.

Compared with `Cc1cccc(N2C(=O)CC(N3CCN(Cc4ccc5c(c4)OCO5)CC3)C2=O)c1` (stereo not drawn), `Cc1ccc(CN2CCN(Cc3cn(C)nc3-c3ccccc3)CC2CCO)o1` (stereo not drawn) is higher in “hERG current change (%, negative = inhibition) at 10uM” value: -19.1% for the first, 1.84% for the second.

Compared with `Cn1cc(CN2CCN(Cc3ccccc3)C(CCO)C2)c(-c2ccccc2)n1` (stereo not drawn), `CCOc1ccccc1CN1CCN(Cc2cn(C)nc2-c2ccccc2)CC1CCO` (stereo not drawn) is lower in “hERG current change (%, negative = inhibition) at 10uM” value: -37.9% for the first, -65.6% for the second.

Going from `COc1ccc(CN2CCN(Cc3cn(C)nc3-c3ccccc3)CC2CCO)c(C)c1C` (stereo not drawn) to `CCn1ncc(CN2CCN(Cc3ccc(OC)c(C)c3C)C(CCO)C2)c1C` (stereo not drawn), the “hERG current change (%, negative = inhibition) at 10uM” value rises from -72.4% to -19.9%.

First: Cn1c(=O)c(C(=O)COC(=O)c2cc(C3CC3)nc3ccccc23)c(N)n(Cc2ccccc2)c1=O
Second: Cc1ccccc1-n1ncc2c1CC(C)(C)CC2NC(=O)CCN1Cc2ccccc2C1=O (stereo not drawn)
The “hERG current change (%, negative = inhibition) at 10uM” value of the first is higher: 13.8% for the first, -3.54% for the second.

Compared with `Cc1cc(C)cc(-n2ncc3c2CCCC3NC(=O)c2cc(C)[nH]n2)c1` (stereo not drawn), `CC(=O)c1cc(C(=O)NC2CCCc3c2cnn3-c2cc(C)cc(C)c2)[nH]n1` (stereo not drawn) is higher in “hERG current change (%, negative = inhibition) at 10uM” value: -67.5% for the first, -23% for the second.

Going from `Cc1cc(C)cc(-n2ncc3c2CCCC3NC(=O)c2csnn2)c1` (stereo not drawn) to `CC(C)(C)c1ccc(-n2ncc3c2CCCC3NC(=O)c2csnn2)cc1` (stereo not drawn), the “hERG current change (%, negative = inhibition) at 10uM” value rises from -110% to 1.88%.

First: Cc1cc(C(=O)NC2CCCc3c2cnn3-c2ccc(C(C)(C)C)cc2)n[nH]1 (stereo not drawn)
Second: Cc1cc(C)cc(-n2ncc3c2CCCC3NC(=O)C2CCC2)c1 (stereo not drawn)
The “hERG current change (%, negative = inhibition) at 10uM” value of the first is higher: -5.84% for the first, -76% for the second.

First: Cc1cccc(-n2ncc3c2CCCC3NC(=O)CCN2Cc3ccccc3C2=O)c1C (stereo not drawn)
Second: Cc1cc(C)cc(-n2ncc3c2CCCC3NC(=O)CCN2Cc3ccccc3C2=O)c1 (stereo not drawn)
The “hERG current change (%, negative = inhibition) at 10uM” value of the first is higher: 2.55% for the first, -54.3% for the second.

`CC(=O)N1CCC(C(=O)NC2CCCc3c2cnn3-c2cc(F)cc(F)c2)CC1` (stereo not drawn) was tested, and the “hERG current change (%, negative = inhibition) at 10uM” value was -4.52%.
